The values below come from PubChem BioAssay AID902 (National Center for Advancing Translational Sciences (NCATS), 2007).

In all, about 130,000 compounds went through this assay and about 1,900 (1.5%) were called active. Entries that show only a call come without a potency. Another 5% or so got no clear call; they are omitted. The call rests on the fitted dose curve; in most records, active means well fitted cell-killing curve with a large enough effect; inconclusive means small, poorly fitted or top-dose-only effect; inactive means no such curve, though single readings can be large or run the other way. Many of the other results were omitted from the sample, so actives are more common in it than they were.
Potency means the concentration at half of the fitted maximal effect.

This experiment can be described thus: qHTS Screen for Compounds that Selectively Target Cancer Cells with p53 Mutations: Cytotoxicity of p53ts Cells at the Nonpermissive Temperature. Further: nearly all actives have a fitted effect of over 55% in size. The note with it: H1299-p53A138V viability at 39C, ATP luminescence, 24 h; series mostly up to 46.1 µM. The source says: NIH Chemical Genomics Center [NCGC] NIH Molecular Libraries Screening Centers Network [MLSCN] MLSCN Grant: 1 X01 MH079844-01 Assay Submitter (PI): Dr. SUN, YI, University of Michigan NCGC Assay Overview: Synthetic Lethal Screen for Compounds to Kill Cancer Cells with p53 Mutation. Tumor suppressor gene p53 serves as a major cellular barrier against tumorigenesis. […] The goal of this screening is to identify small molecule probes that selectively kill cancer cells with mutations in p53. This screening was carried out using two lines of H1299 lung cancer cells. The H1299-p53 A138V line express a temperature sensitive p53 mutant (p53ts) in which the mutant p53 protein (A138V) is in the mutant confirmation when grown at 39C (the nonpermissive temperature) and in the wild type conformation when grown at 32C (the permissive temperature). A H1299-neo line (p53 null) grown at both 39C and 32C were used as counter-screens to filter out false positive associated with temperature shifting. The small molecular compounds that selectively target mutant p53-containing cancer cells were selected as candidate probes for further study. A cytotoxicity assay based on the measurement of ATP contents in cells was used in this screen. Concentration-responses of all the compounds in the library collection were determined in qHTS using the cell lines and temperature conditions as above.
NCGC Assay Protocol Summary: Both the H1299-p53A138V and H1299-neo cell lines were provided by Dr.Yi Sun, a PI at the University Michigan. The cells were maintained and cultured at 37C. The resuspended frozen cells were used to plate the cells in the 1536-well assay plates at a density of 600 cells per well in 5 ul medium. The assay plates with the cells were incubated at 37C for 16 to 30 hours before the experiments. The library compounds in DMSO solution were added to the cells in assay plates and incubated 24 hours at 39C (for mutant p53 conformation) or 32C (for normal p53 conformation as control). An ATP_lite assay kit (PerkinElmer) was used to determine the cell viability. Tomaxifen (100uM) was used as the positive control for cell killing. Data were normalized to the controls for basal activity (DMSO only) and 100% killing (100uM tamoxifen). AC50 values were determined from concentration-response data modeled with the standard Hill equation. P53 assay protocol: 1. Reagent; 5 uL H1299-p53A138V or H1299-neo cell cells/well 2. Time; overnight; 37C incubation 3. Compounds; 23 nL; 5.9 nM to 46 uM 4. Controls; 23 nL; Tamoxifen 100 uM 5. Time; 24 hr; 39C incubation 6. Reagent; 3 uL; ATP_Lite reagent 7. Time; 20 min; Room Temperature 8. Detection; Luminescence; Viewlux plate reader Keywords: p53, synthetic lethal, cancer, cell viability, cytotoxicity, H1299 cell line, luminescence, MLSMR, MLSCN, NIH Roadmap, qHTS, NCGC
Background: Quantitative high-throughput screening tests each substance at several concentrations.
Consider `c1ccc(-c2noc(-c3cccs3)n2)nc1`, for which the Potency was 15.8 µM (active).

`Cc1ccc(-c2nc(S(=O)(=O)c3ccc(C)cc3)c(N3CCCCCC3)o2)cc1`: the Potency result is “inactive”. For `CCOC(=O)C1=C(c2ccc(OC)cc2)C(=O)c2ccccc2C1=O`, the Potency is 7.08 µM (active).

Turning to `N#C/C(=C(/O)COC(=O)COc1ccc(Cl)cc1)c1nc2ccccc2[nH]1`, the Potency is 20 µM (active). As to `CCOC(=O)c1c(C)oc2nc(C)nc(Nc3ccc(CC)cc3)c12`, the Potency result is “inactive”. Under `COc1ccc(OCC(=O)Nc2cccc(C(=O)OCc3cc(=O)n4nc(C)sc4n3)c2)cc1` stands “inactive”; under `O=C(Cc1ccccc1)Nc1sc2c(c1C(=O)Nc1ccc(Br)cc1)CCC2`, “inactive”; under `Cc1cc(C)c2c(n1)nn1c(N3CCOCC3)cc(C)nc21`, “inactive”. Consider `CCN(C(=O)Cn1c(=O)nc(-c2ccccc2)c2cc(Cl)ccc21)c1cccc(C)c1`, for which the Potency is 15.8 µM (active). Then `Cc1oc2ccc(O)c(CN3CCC(C)CC3)c2c1C(=O)Nc1ccccc1`, with “inactive”; and `CCN1C(=O)c2ccccc2S(=O)c2ccc(C(=O)NCc3ccc(F)cc3)cc21` (configuration not stated), with “inactive”; and `Cc1nnc(C)n1/N=C/c1ccc(C(C)C)cc1`, with “inactive”. As for `CC1=C(C(=O)N2CCN(c3cccc(C(F)(F)F)c3)CC2)C2(CCCCC2)OC1=O`, the Potency result was “inactive”. Take `Cc1ccc(NC(=O)c2nc(S(=O)(=O)Cc3cccc(C)c3)ncc2Cl)cc1`: the Potency was 10 µM (active).

On to `O=C(NC1CC(=O)N(c2ccccc2)C1)c1ccco1` (configuration not stated), for which the Potency result was “inactive”. Take `CCCc1nnc(NC(=O)c2cc(OC)cc(OC)c2)s1`: the Potency result was “inactive”. Regarding `CCOc1ccc(NC(=O)c2c(NCc3cccc(OC)c3OC)sc3c2CCC3)cc1`, the Potency result is “inactive”. For the compound `CCn1cc2nc(SCc3ccccc3Cl)n(CCc3ccccc3)c(=O)c2n1`, the Potency result was “inactive”. With `COC(=O)c1nc2ccccc2s1`, the Potency result is “inactive”. For `CCc1ccc(CNC(=O)c2ccc(CS(=O)c3ccc(Br)cc3)o2)cc1` (configuration not stated), the Potency result is “inactive”. Take `CCCCOc1ccc(C(=O)Nc2cccc(-c3nc4ccccc4o3)c2C)cc1`: the Potency result is “inactive”. Then `COc1ccc(N2C(=O)CS(=O)(=O)C23C(=O)N(Cc2ccc(C)cc2)c2ccccc23)cc1Cl` (configuration not stated), with “inactive”; and `N#Cc1cccc(-c2ccc3ncnc(NCc4cccs4)c3c2)c1`, with 12.6 µM (active). Then `Cc1ccc2c(c1)N(C(=O)CCC(=O)NCc1ccccc1F)CC(C)O2` (configuration not stated), with “inactive”. Turning to `Cc1nc2ccccc2n1C(=O)N1CCOCC1`, the Potency result is “inactive”.

Take `CCn1nc(C(=O)OCC(=O)N2c3ccccc3CC2C)c2ccccc2c1=O` (configuration not stated): the Potency result is “inactive”. Consider `Cc1ccc(Cl)cc1NC(=O)C1CCCN(c2cnccn2)C1` (configuration not stated), for which the Potency result was “inactive”.
